Common to all, as to assay: qHTS profiling for inhibitors of Plasmodium falciparum proliferation (AID 504749); note: nearly all actives have a fitted effect of over 60% in size
What all share (settings): P. falciparum in erythrocytes, SYBR Green DNA, 72 h; series mostly up to 28.7 µM

The test system of one test is ATS95. In outline: (§1)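 Three-day growth assay of blood-stage parasites in erythrocytes (0.3% parasitemia, 2.5% hematocrit) at 37 C, 5% CO2, quantified by SYBR Green DNA staining after overnight detergent lysis.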
Another test relates to C2A. In outline:
as §1

Another test deals with CP185. Summed up:
as §1

Another test concerns CP191. In outline:
as §1

The test system of the next test is CP192. Summed up:
as §1

In the next test the test system is CP194. Summed up:
as §1

A further test relates to CP201. In outline:
as §1

For the next test, the system named is CP203. Summed up: as §1
A further test deals with CP211. Summed up: as §1
The next test relates to CP215. In outline: as §1
A further test concerns CP217. Summed up:
as §1

The next test deals with CP237. In outline: as §1
The test system of the next test is CP238. In outline:
as §1

For another test, the system named is CP247. In outline:
as §1

The test system of the next test is CP250. Summed up: as §1
A further test relates to CP252. Summed up: as §1
Another test has as its system CP256. In outline: as §1
In another test the test system is CP260. Summed up:
as §1

A further test concerns CP262. Summed up: as §1
A further test relates to CP265. Summed up: as §1

The structures appear in SMILES notation. Inconclusive results are not listed. Activity calls are given as the source filed them. Calls come from the whole dose curve; as a rule, active = well fitted inhibition curve with a large enough effect; inconclusive = small, poorly fitted or top-dose-only effect; inactive = flat fitted curve, though single readings scatter.
Potency is the fitted concentration of half-maximal effect.

In the case of `O=C(O)CCC(=O)Nc1ccc(S(=O)(=O)Nc2nccs2)cc1`, the Potency result in the test on ATS95, in the test with C2A, in the test with CP185, with CP191, in the test on CP192 and with CP194 was “inactive” each time. Moreover, the Potency entry in the test on CP201, in the test with CP203, in the test on CP211, in the test on CP215, in the test on CP217 and in the test with CP237 was “inactive” throughout. Moreover, the Potency result with CP238, in the test on CP247, in the test on CP250, in the test with CP252, in the test with CP256 and in the test on CP260 was “inactive” each time. For the same molecule, the Potency entry in the test on CP262 and in the test with CP265 was “inactive” throughout.
With `CC(C)Cc1ccc(CC(=O)O)cc1`, the Potency result in the test on ATS95, with C2A, with CP185, with CP191, in the test on CP192 and with CP194 was “inactive” throughout. The Potency entry with CP201, in the test with CP203, in the test on CP211, with CP215, in the test on CP217 and with CP237 was “inactive” in each case. In addition, the Potency result in the test with CP238, in the test on CP247, with CP250, with CP252, in the test with CP256 and in the test on CP260 was “inactive” in each case. For the same molecule, the Potency entry with CP262 and with CP265 was “inactive” each time.
For the molecule `O=C(Nc1cccc(C2=NCCN2)c1)Nc1cccc(C2=NCCN2)c1`, the Potency in the test with ATS95 was 5.01 µM (active); with C2A it was 5.01 µM (active); in the test on CP185, 4.47 µM (active); in the test on CP191, 1.12 µM (active); in the test on CP192, 15.1 µM (active); with CP194 it was 15.1 µM (active). In addition, the Potency with CP201 is 13.5 µM (active); with CP203 it was 15.1 µM (active); with CP211, 13.5 µM (active); with CP215, 12 µM (active); in the test on CP217 it was 3.55 µM (active); in the test on CP237, 6.31 µM (active). In addition, the Potency was 6.31 µM (active) in the test on CP238; 2.82 µM (active) with CP247; 3.55 µM (active) in the test on CP250; 3.16 µM (active) in the test with CP252; 0.708 µM (active) in the test on CP256; 2.51 µM (active) in the test with CP260. For the same molecule, the Potency with CP262 is 4.78 µM (active).
In the case of `Cc1cc(-c2ccccc2)nnc1NCCN1CCOCC1`, the Potency entry with ATS95, in the test on C2A, with CP185, in the test with CP191, in the test on CP192 and in the test on CP194 was “inactive” throughout. Besides, the Potency entry in the test on CP201, with CP203, with CP211, in the test with CP215, in the test with CP217 and in the test on CP237 was “inactive” in each case. In addition, the Potency result with CP238, with CP247, with CP250, in the test with CP252, in the test with CP256 and with CP260 was “inactive” in each case. Moreover, the Potency entry in the test on CP262 and in the test on CP265 was “inactive” each time.
For `CCCCCCCCOc1ccc(C(=O)c2ccccc2)c(O)c1`, the Potency result in the test with ATS95, with C2A, with CP185, in the test on CP191, in the test with CP192 and in the test on CP194 was “inactive” in each case. Besides, the Potency result in the test on CP201, in the test on CP203, in the test on CP211, in the test with CP215, in the test on CP217 and in the test with CP237 was “inactive” throughout. In addition, the Potency result with CP238, with CP247, in the test with CP250, in the test with CP252, in the test with CP256 and with CP260 was “inactive” each time. Further, the Potency entry in the test on CP262 and in the test on CP265 was “inactive” throughout.
Take `CCCCC(CC)COC(=O)/C=C/c1ccc(OC)cc1` (centres undefined): the Potency result in the test on ATS95, in the test with C2A, in the test on CP185, in the test on CP191, in the test on CP192 and in the test on CP194 was “inactive” each time. The Potency result in the test on CP201, with CP203, with CP211, in the test with CP215, in the test with CP217 and in the test with CP237 was “inactive” in each case. Further, the Potency result in the test on CP238, with CP247, in the test on CP250, in the test on CP252, in the test with CP256 and in the test with CP260 was “inactive” throughout. Moreover, the Potency entry in the test with CP262 and in the test with CP265 was “inactive” in each case.
In the case of `CCOc1cc(OCC)c(C(=O)CCC(=O)O)cc1OCC`, the Potency result with ATS95, in the test with C2A, in the test on CP185, in the test on CP191, in the test on CP192 and in the test with CP194 was “inactive” each time. Also, the Potency entry in the test with CP201, with CP203, in the test on CP211, in the test with CP215, with CP217 and with CP237 was “inactive” in each case. In addition, the Potency entry in the test on CP238, with CP247, with CP250, with CP252, in the test with CP256 and in the test on CP260 was “inactive” throughout. For the same molecule, the Potency result in the test on CP262 and in the test with CP265 was “inactive” each time.
For `C#C[C@]1(O)CC[C@H]2[C@@H]3CCC4=Cc5oncc5C[C@]4(C)[C@H]3CC[C@@]21C`, the Potency entry with ATS95, in the test with C2A, with CP185, in the test on CP191, in the test with CP192 and in the test with CP194 was “inactive” throughout. In addition, the Potency entry with CP201, in the test on CP203, in the test with CP211, in the test with CP215, with CP217 and in the test on CP237 was “inactive” throughout. Further, the Potency entry in the test with CP238, in the test with CP247, with CP250, in the test on CP252, with CP256 and with CP260 was “inactive” throughout. In addition, the Potency entry in the test with CP262 and in the test on CP265 was “inactive” in each case.
`Nc1ccc(C(=O)NCC(=O)O)cc1`: the Potency result in the test on ATS95, in the test on C2A, in the test with CP185, with CP191, with CP192 and in the test on CP194 was “inactive” each time. Also, the Potency result with CP201, in the test with CP203, in the test on CP211, with CP215, with CP217 and with CP237 was “inactive” in each case. Also, the Potency result in the test with CP238, with CP247, in the test on CP250, in the test on CP252, in the test on CP256 and in the test on CP260 was “inactive” throughout. In addition, the Potency entry in the test on CP262 and in the test with CP265 was “inactive” in each case.
As for `CCCCCCCCNC(C)C(O)c1ccc(SC(C)C)cc1` (centres undefined), the Potency was 1.26 µM (active) with ATS95; 0.891 µM (active) in the test on C2A; 0.891 µM (active) in the test on CP185; 0.794 µM (active) in the test on CP191; 2.13 µM (active) with CP192; 1.9 µM (active) in the test with CP194. In addition, the Potency was 3.79 µM (active) in the test with CP201; 1.69 µM (active) in the test with CP203; 3.38 µM (active) in the test with CP211; 1.69 µM (active) in the test on CP215; 0.708 µM (active) in the test on CP217; 0.794 µM (active) in the test with CP237. Moreover, the Potency in the test on CP238 is 0.794 µM (active); in the test with CP247, 0.891 µM (active); with CP250, 0.891 µM (active); in the test on CP252, 0.794 µM (active); with CP256, 1 µM (active); in the test with CP260 it was 0.355 µM (active). Also, the Potency was 2.13 µM (active) in the test with CP262 and 1.12 µM (active) in the test on CP265.
Take `CC(=O)Nc1ccc(OCC(O)CNC(C)C)cc1` (centres undefined): the Potency result with ATS95, in the test with C2A, in the test on CP185, in the test with CP191, with CP192 and in the test with CP194 was “inactive” each time. Besides, the Potency result in the test on CP201, in the test with CP203, in the test with CP211, in the test on CP215, in the test with CP217 and in the test on CP237 was “inactive” in each case. In addition, the Potency entry with CP238, in the test on CP247, in the test on CP250, with CP252, in the test on CP256 and in the test on CP260 was “inactive” in each case. For the same molecule, the Potency result in the test on CP262 and in the test on CP265 was “inactive” in each case.
As for `CCCCN=C(N)N=C(N)N`, the Potency entry with ATS95, in the test on C2A, in the test with CP185, in the test on CP191, with CP192 and with CP194 was “inactive” in each case. In addition, the Potency entry with CP201, in the test with CP203, with CP211, in the test on CP215, with CP217 and in the test on CP237 was “inactive” in each case. For the same molecule, the Potency entry with CP238, with CP247, with CP250, with CP252, in the test on CP256 and in the test with CP260 was “inactive” throughout. The Potency result in the test on CP262 and with CP265 was “inactive” throughout.
Take `O=C(O)P(=O)(O)O`: the Potency entry with ATS95, with C2A, with CP185, with CP191, in the test on CP192 and in the test on CP194 was “inactive” each time. In addition, the Potency result in the test with CP201, with CP203, in the test with CP211, in the test with CP215, in the test on CP217 and in the test on CP237 was “inactive” throughout. The Potency result in the test with CP238, in the test on CP247, with CP250, in the test on CP252, with CP256 and in the test with CP260 was “inactive” in each case. For the same molecule, the Potency entry in the test on CP262 and in the test with CP265 was “inactive” each time.

Source of the values: PubChem BioAssay (NCATS).
